Most compounds without a hit are left out; they make up all but 10% or so of the library.
PNC assembly inh = perinucleolar compartment assembly inhibition. PC3M PTB-GFP, PNC prevalence imaging, 16 h; stronger effect = lower value. actives 3.1% (n = 140,000). AID 2417. activity change (PNC), negative = inhibition, % at 10 µM;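 active = readout at or below -70, meaning at least 70% loss of cells showing the perinucleolar compartment, a nuclear body marking cancer cells; inconclusive = readout between -30 and a set limit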
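PC3M cells stably expressing PTB-GFP, 750–1000 cells/well, treated 16 h at 37 °C with compound (23 nl of library stock), in duplicate. After paraformaldehyde fixation and Hoechst stain, imaged at 20x; PNC prevalence scored by image analysis.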
ALOX12 inhib = 12-hLO (ALOX12) enzyme inhibition. purified 12-hLO, xylenol orange hydroperoxide absorbance. Potency, µM (highest dose often 57.1 µM), most hits filed as inhibitors. actives 0.12% (n = 150,000); active = well fitted inhibition curve with a large enough effect; inconclusive = small, poorly fitted or top-dose-only effect; note: nearly all actives have a fitted effect of over 55% in size
Target sequence (P18054 whole entry, looked up): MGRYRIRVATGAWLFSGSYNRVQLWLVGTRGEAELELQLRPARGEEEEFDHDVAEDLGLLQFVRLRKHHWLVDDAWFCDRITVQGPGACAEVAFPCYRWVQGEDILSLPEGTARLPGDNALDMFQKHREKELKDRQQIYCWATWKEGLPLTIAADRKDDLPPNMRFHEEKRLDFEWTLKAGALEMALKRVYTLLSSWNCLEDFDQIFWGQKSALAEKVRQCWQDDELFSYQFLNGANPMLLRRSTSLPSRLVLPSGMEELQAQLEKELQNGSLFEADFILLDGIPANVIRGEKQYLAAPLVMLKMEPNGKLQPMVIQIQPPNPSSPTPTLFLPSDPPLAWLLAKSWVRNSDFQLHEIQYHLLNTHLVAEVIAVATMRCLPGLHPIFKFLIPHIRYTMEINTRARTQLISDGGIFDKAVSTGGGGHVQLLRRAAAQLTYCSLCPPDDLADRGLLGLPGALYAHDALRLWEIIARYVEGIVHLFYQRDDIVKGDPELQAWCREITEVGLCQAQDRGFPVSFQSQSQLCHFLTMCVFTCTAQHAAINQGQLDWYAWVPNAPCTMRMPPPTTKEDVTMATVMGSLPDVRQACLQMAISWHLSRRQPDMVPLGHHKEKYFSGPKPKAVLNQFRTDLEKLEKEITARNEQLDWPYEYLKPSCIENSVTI
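150 nM 12hLO, 25 mM Hepes pH 7.0 + 0.01% Triton X-100; cpd preinc 15 min RT; 40 uM arachidonic acid, 30 min RT; Fe-XO 30 min; A573/A405 ratio as read-out.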
Lamin A splicing = LMNA splicing modulation. HeLa LMNA splicing GFP/RFP minigene ratio, 48 h. AID 1487. actives 0.01% (n = 200,000). Potency, µM (top dose mostly 46.1 µM), usual class: inhibitors; active = well fitted inhibition curve with a large enough effect in the signal ratio, with a control signal flat, not every such curve was filed as active; inconclusive = small, poorly fitted or top-dose-only effect, or effect the other way, or a change in a side signal; the % refers to the signal ratio
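S3 HeLa cells stably expressing lamin A-EGFP splicing minigene plus DsRed2, 600 cells/well, 48 h compound exposure at 37C. Laser-scanning cytometry; analysed as GFP (500-530 nm)/RFP (575-640 nm) total intensity ratio; 0.5% DMSO vehicle.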
ALDH1A1 block = inhibitors of human aldehyde dehydrogenase 1A1; Purified ALDH1A1, NADH fluorescence, propionaldehyde substrate; actives 7.3% (n = 220,000); AID 1030; Potency, µM (titrated, usually from 75.3 µM), most hits filed as inhibitors; P00352
HPGD inh = blocks human HPGD enzyme activity; P15428; purified HPGD, NADH fluorescence kinetic, PGE2 substrate; Potency, µM, actives largely listed as inhibitors; actives 4.3% (n = 150,000); AID 894
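20 nM HPGD preincubated 15 min at room temperature with compound in 50 mM Tris-HCl pH 8, 0.01% Tween 20. Started with 1 mM NAD+ and 30 uM prostaglandin E2; NADH fluorescence (360/450 nm) read 5 times over 30-s intervals, last minus first.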
Hits are given with their value; . = inactive; ? = inconclusive; / = no result shown; [ ] = remark or other dose. Unless noted, calls come from the whole dose curve; as a rule, active = well fitted inhibition curve with a large enough effect (not every such curve was filed as active); inconclusive = small, poorly fitted or top-dose-only effect, or another doubt; inactive = no such curve, though single readings can be large or run the other way.

SMILES	PNC assembly inh	ALOX12 inhib	Lamin A splicing	ALDH1A1 block	HPGD inh
O=C(NCC1CCCO1)C1CC(c2ccccc2Cl)=NO1 (centres undefined)	.	.	.	.	20µM
Cc1ccc(-n2nc(C(=O)N3CCN(c4cc(Cl)ccc4C)CC3)c(=O)n(C)c2=O)cc1	/	/	.	/	/
O=C(C1CCC(CNc2c(N3CCOCC3)c(=O)c2=O)CC1)N1CCN(c2ccccc2)CC1 (centres undefined)	.	.	.	.	.
CCC(=O)N1c2ccccc2CC1C(=O)NCCc1ccc(OC)cc1OC (centres undefined)	/	/	.	/	/
N#C/C(=N\Nc1cc(Cl)cc(Cl)c1)c1nnc2n1CCCCC2	?	?	?	8.9µM	25µM
O=C(Nc1ccccc1)C1=C[C@H](C2CCCCC2)C[C@H](OCc2ccc(CO)cc2)O1	/	/	/	.	/
C[C@H](NC(=O)c1nc[nH]c1C(=O)N[C@@H](C)c1ccccc1)C(=O)OC(C)(C)C	/	/	/	4.5µM	/
Cc1ccccc1OCC(=O)NCC(=O)N/N=C/c1ccc(Br)o1	-114	.	.	.	.
O=C(NCc1ccc2c(c1)OCO2)C1CC(=O)N(C2CCCCCC2)C1 (centres undefined)	?	.	.	?	.
CCOc1ccc(OCC)c(NC(=O)CN(c2ccc(C)cc2)S(=O)(=O)c2c(C)noc2C)c1	.	.	.	.	.
CCCC(c1nnnn1CC(=O)OCC)N(Cc1cc2ccc(C)cc2[nH]c1=O)C1CCCC1 (centres undefined)	.	.	.	?	.
O=C(/C(=C/O)N=Nc1ccccc1)c1ccco1	/	/	.	14µM	/
COc1cc(CNn2nnnc2N)cc(Br)c1OCC(=O)NC(C)(C)C	.	.	.	.	.
CCc1cccc(C)c1NC(=O)Cn1c(=O)cc(C)c2c(C)nn(-c3cccc(F)c3)c21	/	/	.	/	/
O=C(CSCc1ccccc1Cl)N/N=C/c1ccco1	/	/	?	25µM	/
COc1ccc(NC(=O)CSC2=Nc3ccccc3C3=NC(Cc4ccccc4)C(=O)N23)cc1Cl (centres undefined)	/	/	.	/	/
O=C1Nc2ccccc2SC(c2ccccc2)C1O (centres undefined)	?	.	.	.	28µM
CCN(CC)c1ncnc2c1cnn2-c1cc(Cl)ccc1C	/	/	.	/	/
CC(C)OCCCNC(=O)C1CCC(CNS(=O)(=O)c2ccccc2)CC1 (centres undefined)	.	.	.	3.5µM	?
O=C(O)c1ccc(/C=N\N=C2c3ccccc3-c3ccccc32)cc1	/	.[11.4 µM]	/	.[13.5 µM]	.
Cc1ccc(-n2c(SCC(N)=O)nc3c([nH]c4ccccc43)c2=O)cc1	?	.	.	11µM	.
CCCn1ccc2c(OCC(=O)Nc3ccc(F)cc3F)cccc2c1=O	/	/	.	/	/
N#C/C(=C\c1cccc(OC(=O)c2cccs2)c1)C(N)=O	?	.	.	.	25µM
Fc1ccccc1CN1CCCCCCC1	?	.	.	14.1µM	.
O=C(NCC1CCCO1)C(c1cccs1)N(C(=O)Cn1nnc(-c2cccs2)n1)C1CCCC1 (centres undefined)	?	.	.	.	.
SMILES	PNC assembly inh	ALOX12 inhib	Lamin A splicing	ALDH1A1 block	HPGD inh
CC(CSc1nc2ccccc2s1)Cn1c(N2CCCC2)nc2c1c(=O)[nH]c(=O)n2C (centres undefined)	.	.	.	.	22µM
Cc1nn(C)c(Oc2ccccc2)c1CCNS(=O)(=O)c1ccc(Cl)cc1	.	.	?	?	.
CC(NC(=O)C1CC=CCC1C(=O)O)C1CC2CCC1C2 (centres undefined)	?	.	.	.	.
COc1ccc(N=Cc2[nH]c3ccccc3c2O)cc1	/	/	.	13µM	/
O=[N+]([O-])c1ccccc1/C=N/Nc1nccnc1Cl	.	.	.	?	.
CCOc1ccc(C(=O)N/N=C/c2ccccc2[N+](=O)[O-])cc1	.	.	.	.	.
Cn1c(=O)c2c(nc(CN3CCC(C(N)=O)CC3)n2Cc2ccccc2Cl)n(C)c1=O	?	.	.	12.6µM	.
O=C(CSc1nnc(-c2ccccc2F)o1)Nc1ccccc1Cl	/	/	.	/	/
C=CCN1C(=O)/C(=C/C=C2/N(CC)c3ccc(S(=O)(=O)N(C)C)cc3N2CC)SC1=S	/	/	.[9.22 µM]	2.8µM	/
COc1ccc(-n2c(-c3ccccc3)cc3c2CCCC3=O)cc1	.	.	?	16µM	?
Cc1ccc(CNC(=O)C(C(C)C)N2Cc3ccccc3C2=O)cc1 (centres undefined)	/	/	.	/	/
COc1cc(C(=S)N2CCOCC2)cc(OC)c1OC(=O)Cc1ccc(F)cc1	.	.	.	28µM	16µM
O=C(C(Cc1ccccc1)N1C(=O)c2ccccc2C1=O)N1CCc2ccccc21 (centres undefined)	-100	.	.	.	.
Cc1cccc(/C=N/n2c(-c3cc(-c4ccccc4)n[nH]3)n[nH]c2=S)c1	.	.	.	.	5µM
CC(C)n1c(=O)[nH][nH]c1=S	/	/	/	0.79µM	/
CC(=O)c1cnc2ncnn2c1C	-113	.	.	.	.
CCSc1nnc(NC(=O)c2ccco2)s1	?	.	.	.	.
CCOc1ccc(S(=O)(=O)NCC(c2ccco2)S(=O)(=O)c2ccc(C)cc2)cc1 (centres undefined)	/	/	.	/	/
Cc1cccc(NC(=O)CN2NS(=O)(=O)c3ccccc3C2=O)c1	?	.	.	10µM	.
Cn1c(=O)c2[nH]c(CCC(=O)O)nc2n(C)c1=O	/	.[11.4 µM]	/	.[13.5 µM]	.
CC1=C(c2ccc(F)cc2)S(=O)(=O)N=C1N1CCC(C(=O)NCCc2cccc(C)c2)CC1	/	/	.	/	/
CCOC(=O)c1scc(-c2ccccc2)c1S(=O)(=O)N1CCN(c2ccc(Cl)cc2)CC1	/	/	.	/	/
Cc1cccc(C)c1-n1cccc1/C=C1/C(=N)N2C(=NC1=O)SN=C2S(C)(=O)=O	/	/	.	?	/
O=C(N/N=C/C1C(c2ccccc2)C1(Cl)Cl)c1cccc(Cl)c1 (centres undefined)	.	.	.	7.1µM	.
CO/N=C\Cc1oc(=O)c(NC(=O)c2ccccc2)cc1C(=O)OC	.	.	.	22µM	.
SMILES	PNC assembly inh	ALOX12 inhib	Lamin A splicing	ALDH1A1 block	HPGD inh
O=C(CSc1nncs1)N1CCN(S(=O)(=O)c2ccccc2)CC1	/	/	/	.	/
CC1=C(C(=O)Nc2cccnc2)C(c2cccc(O)c2)n2nc(SCc3ccccc3)nc2N1 (centres undefined)	/	/	.	/	/
O=c1cc(CSc2nnnn2-c2ccccc2)nc2nc[nH]n12	.	.	.	?	.
CC1CCN(C(=O)CSc2nnc(-c3cccnc3)n2C2CCCCC2)CC1	.	.	.	?	22µM
O=S(=O)(NCC(c1ccco1)S(=O)(=O)c1cccs1)c1ccc(F)c(C(F)(F)F)c1 (centres undefined)	/	/	.	/	/
CC(C)NC(=O)CSc1nc(N)c(NC(=O)c2ccccc2F)c(=O)[nH]1	-91	.	.	.	.
Cc1ccc(NC2SC(=O)N(Cc3cccc(C(=O)O)c3)C2=O)cc1 (centres undefined)	.	.	.	25.1µM	.
Oc1c(C(c2ccc(Cl)cc2)N2CCC3(CC2)OCCO3)sc2nc(-c3ccco3)nn12 (centres undefined)	/	/	.	/	/
COc1cccc(NC(=O)CN2CCN(c3ccccc3F)CC2)c1	?	.	.	10µM	.
O=C(CCC(=O)c1cccs1)NC(c1ccccc1)c1ccccc1	.	.	.[0.0737 µM]	?	.
